Compound activity as filed in PubChem BioAssay.
The full list was thinned out, with hits kept by preference.
miR-122 inh: raises miR-122 sensor activity in Huh7 cells. Huh7 psiCHECK-miR122 Renilla luciferase sensor, 48 h. activation, % at 12.5 µM. actives 0.14% (n = 340,000);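 active = mean activation of 30% or more, with every replicate also reaching 30%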;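 also: 0% = median of neutral control wells and 100% = median of positive control wells; higher luciferase signal means stronger suppression of miR-122 activity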
Starred values were filed as active, the others as inactive.

SMILES	miR-122 inh
C[C@@H]1CN([C@@H](C)CO)C(=O)c2cccc(NC(=O)Nc3ccc(F)cc3)c2O[C@H]1CN(C)Cc1ccc(C(F)(F)F)cc1	-91
CO[C@@H]1CN(C)C(=O)c2ccc(NC(=O)Nc3cccc(F)c3)cc2OC[C@H](C)N(C)C[C@H]1C	0
O=S(=O)(Nc1ccccc1)c1ccc(Oc2ncc(C(F)(F)F)cc2Cl)cc1	-94
C[C@H](O)C#Cc1ccc2c(c1)O[C@@H](CN(C)Cc1ccc(-c3ccccc3)cc1)[C@@H](C)CN([C@@H](C)CO)S2(=O)=O	38*
COc1ccc(C)cc1NS(=O)(=O)c1ccc2c(c1)N(C)CCO2	-149
Cc1cc(Cl)c(S(=O)(=O)Nc2ccc3c(c2)OCCO3)cc1OCC(=O)NC1CCCCC1	-157
COc1ccccc1C#Cc1ccc2c(c1)O[C@H](CN(C)Cc1cncnc1)[C@@H](C)CN([C@H](C)CO)S2(=O)=O	-22
COc1cccc(NC(=O)N(C)C[C@@H]2Oc3ncc(C#Cc4ccncc4)cc3C(=O)N([C@@H](C)CO)C[C@H]2C)c1	33*
CCOc1ccc(NS(=O)(=O)c2ccc(NC(=S)NC(=O)C(C)C)cc2)cc1	-115
Cc1ccc(-c2nn(Cc3ccccc3)cc2C(=O)N2CCN(c3ccccn3)CC2)cc1	-107
CC(=O)N(C)C[C@H]1Oc2cc(C#C[C@H](C)O)ccc2S(=O)(=O)N([C@H](C)CO)C[C@@H]1C	3
C[C@H](CO)N1C[C@H](C)[C@H](CN(C)C(=O)c2cccnc2)Oc2ncc(-c3ccc(C(=O)N(C)C)cc3)cc2C1=O	-9
CO[C@H]1CN(C)C(=O)c2ccc(NC(=O)c3ccccc3)cc2OC[C@@H](C)N(C)C[C@H]1C	-3
C[C@H](O)C#Cc1ccc2c(c1)O[C@H](CN(C)C)[C@H](C)CN([C@@H](C)CO)S2(=O)=O	3
CCCCCCCCCCn1c2c(c(=N)c3c1CCC3)CCC2	66*
O=S(=O)(NCc1ccccc1)c1ccc(Cl)c(S(=O)(=O)NCc2ccccc2)c1	-106
CCC(=O)Nc1ccc2c(c1)OC[C@@H](C)N(C(=O)c1ccccn1)C[C@H](C)[C@H](OC)CN(C)C2=O	-2
O=C(COc1ccc(/C=N/NS(=O)(=O)c2ccccc2)cc1)Nc1ccc(F)cc1	36*
CC(C)NC(=O)N(C)C[C@H]1Oc2cc(-c3ccccc3)ccc2S(=O)(=O)N([C@@H](C)CO)C[C@@H]1C	-13
COc1ccc(NC(=O)Nc2ccc3c(c2)OC[C@@H](C)NC[C@@H](C)[C@@H](OC)CN(C)C3=O)cc1	3
O=C(Nc1ccccc1F)N1CCCCN2[C@@H](CO)[C@@H](c3ccc(C#Cc4ccccc4)cc3)[C@@H]2C1	37*
CC(C)c1ccc(NC(=O)C[C@H]2CC[C@H]3[C@@H](COc4ccc(NC(=O)Nc5ccc(F)c(F)c5)cc4C(=O)N3C)O2)cc1	45*
COc1cccc(-c2ccc3c(c2)O[C@@H](CN(C)C(=O)C2CCCCC2)[C@@H](C)CN([C@@H](C)CO)S3(=O)=O)c1	-5
C[C@H]1CN([C@@H](C)CO)C(=O)c2cc(/C=C/c3ccccc3)cnc2O[C@@H]1CN(C)Cc1cccc(C(=O)O)c1	4
C[C@@H]1CN([C@@H](C)CO)C(=O)c2cc(C#C[C@@H](C)O)cnc2O[C@@H]1CN(C)Cc1cncnc1	-9
SMILES	miR-122 inh
CCC(=O)N(C)C[C@H]1Oc2cc(C#Cc3cccnc3)ccc2S(=O)(=O)N([C@H](C)CO)C[C@H]1C	16
COc1cccc(NC(=O)N(C)C[C@@H]2Oc3cc(C#Cc4ccccc4)ccc3S(=O)(=O)N([C@H](C)CO)C[C@@H]2C)c1	4
COC(=O)C[C@H]1CC[C@H]2[C@H](COc3ccc(NC(=O)NC(C)C)cc3C(=O)N2C)O1	50*
COc1ccccc1-c1cnc2c(c1)C(=O)N([C@@H](C)CO)C[C@@H](C)[C@@H](CN(C)Cc1ccccc1)O2	-2
C[C@H](CO)N1C[C@H](C)[C@@H](CN(C)Cc2cccnc2)Oc2ncc(-c3ccc(F)cc3)cc2C1=O	0
C[C@H]1CN([C@@H](C)CO)S(=O)(=O)c2ccc(-c3ccncc3)cc2O[C@@H]1CN(C)Cc1ccccc1	-4
Cc1cc(C)cc(N=c2c([N+](=O)[O-])nn(-c3ccc4c(c3)OCCO4)n2O)c1	42*
C[C@H](CO)N1C[C@H](C)[C@@H](CN(C)Cc2cncnc2)Oc2cc(-c3cncnc3)ccc2S1(=O)=O	5
CCC(=O)Nc1ccc2c(c1)OC[C@@H](C)N(CCC(F)(F)F)C[C@@H](C)[C@@H](OC)CN(C)C2=O	-8
C[C@@H]1CN([C@H](C)CO)C(=O)c2cccc(NC(=O)C3CC3)c2O[C@H]1CN(C)Cc1ccc(C(F)(F)F)cc1	-106
CC(C)CC#Cc1cnc2c(c1)C(=O)N([C@@H](C)CO)C[C@H](C)[C@H](CN(C)C(=O)Nc1cccc(F)c1)O2	3
C[C@H](CO)N1C[C@H](C)[C@H](CN(C)CC2CCCCC2)Oc2c(NC(=O)C3CCOCC3)cccc2C1=O	-104
CNC[C@@H]1Oc2cc(C#C[C@H](C)O)ccc2S(=O)(=O)N([C@@H](C)CO)C[C@@H]1C	5
COc1cccc(NC(=O)N(C)C[C@@H]2Oc3cc(C#Cc4ccncc4)ccc3S(=O)(=O)N([C@@H](C)CO)C[C@@H]2C)c1	-3
COc1ccccc1-c1ccc2c(c1)O[C@H](CN(C)C(=O)c1ccncc1)[C@@H](C)CN([C@@H](C)CO)S2(=O)=O	-4
C[C@H]1CN([C@@H](C)CO)S(=O)(=O)c2ccc(-c3cccc(C(=O)N(C)C)c3)cc2O[C@@H]1CN(C)C(=O)Nc1ccccc1	-16
CO[C@H]1CN(C)C(=O)c2ccc(NC(=O)Nc3ccc(F)cc3)cc2OC[C@@H](C)NC[C@@H]1C	2
COCC(=O)N(C)C[C@H]1Oc2cc(C#CC3CC3)ccc2S(=O)(=O)N([C@H](C)CO)C[C@H]1C	10
CCCC(=O)Nc1ccc2c(c1)OC[C@@H](C)N(C(C)=O)C[C@@H](C)[C@@H](OC)CN(C)C2=O	-3
COc1ccccc1-c1ccc2c(c1)O[C@@H](CN(C)S(=O)(=O)c1ccc(C)cc1)[C@H](C)CN([C@@H](C)CO)S2(=O)=O	3
C[C@H]1CN([C@@H](C)CO)C(=O)c2cc(/C=C/c3ccccc3)cnc2O[C@H]1CN(C)C(=O)c1ccncc1	0
CCN(CC)CCNC(=O)c1ccc(NC(=O)c2cn(-c3ccc(F)cc3)nc2-c2cccc(OC)c2)cc1	68*
COc1ccccc1C#Cc1ccc2c(c1)O[C@H](CN(C)Cc1cccnc1)[C@@H](C)CN([C@@H](C)CO)S2(=O)=O	40*
CN1C(=O)c2cc(NC(=O)Cc3ccccc3)ccc2OC[C@@H]2O[C@H](CC(=O)NC3CCC3)CC[C@@H]21	-125
CCCNC(=O)N1C[C@@H]2[C@H](c3ccccc31)[C@@H](CO)N2C(=O)C1CCOCC1	39*
COc1ccc(S(=O)(=O)N2c3cc(C)ccc3OCC2C(C)(C)C)cc1 (stereo not drawn)	-151
Cc1cc(C(=O)N/N=C/c2cc(Br)ccc2OC(=O)c2ccccc2)n[nH]1	32*
CCc1nc2sc(C)c(C)c2c(=O)n1CCO	35*
CCC(=O)N(C)C[C@@H]1Oc2cc(-c3cccnc3)ccc2S(=O)(=O)N([C@H](C)CO)C[C@@H]1C	-6
